Test results: PubChem BioAssay (Tox21)
Values joined by “and” are separate entries in the source; they are usually repeats but may differ in a detail not shown here. Identical values can stand only once. Results filed as inconclusive are left out. The source holds several records for some structures; these can differ, active in one and inactive in another. Active and inactive are the calls of the source. Unless noted, the call rests on the fitted dose curve.

Assays:
[1] = Nuclear factor erythroid 2-related factor 2/antioxidant responsive element (Nrf2/ARE) small molecule agonists: qHTS cell viability counter screen in human keratinocytes (AID 1919968; active means well fitted curve in the direction sought with a large enough effect in the repeat runs; an effect the other way counts as inactive or inconclusive; further: nearly all actives have a fitted effect of over 55% in size; further: potency means the concentration at half of the fitted maximal effect)
Procedure, shortened: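 After a 5 h attachment period, ARE-reporter keratinocytes were dosed with compounds in DMSO and then cultured 23 h at 37 C. Cell viability came from CellTiter-Fluor signal read after a further 1 h.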

[2] = Nuclear factor erythroid 2-related factor 2/antioxidant responsive element (Nrf2/ARE) small molecule agonists: luciferase reporter gene qHTS assay in human keratinocytes (AID 1919969); further: nearly all actives have a fitted effect of over 35% in size; further: potency means the concentration at half of the fitted maximal effect
[3] = target: Gonadotropin-releasing hormone receptor (Homo sapiens) (UniProt P30968); assay: Human gonadotropin-releasing hormone receptor (GnRHR) small molecule agonists, calcium flux assay in GnRHR-HEK293 cells (AID 1920063); further: nearly all actives have a fitted effect of over 35% in size
Sequence of Gonadotropin-releasing hormone receptor (Homo sapiens) (P30968 whole entry, looked up): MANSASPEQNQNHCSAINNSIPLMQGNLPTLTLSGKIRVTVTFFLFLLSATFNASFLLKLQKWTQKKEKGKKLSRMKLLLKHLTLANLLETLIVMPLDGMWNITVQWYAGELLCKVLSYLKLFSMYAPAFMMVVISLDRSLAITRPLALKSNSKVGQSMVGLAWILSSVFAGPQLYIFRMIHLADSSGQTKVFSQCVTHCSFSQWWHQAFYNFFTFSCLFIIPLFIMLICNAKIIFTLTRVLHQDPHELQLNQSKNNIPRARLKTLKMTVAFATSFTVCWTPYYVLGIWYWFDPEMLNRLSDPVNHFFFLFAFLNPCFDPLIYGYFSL
Procedure, shortened: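 We seeded human GnRHR-expressing HEK293 cells for 18 hours, loaded them with calcium dye for an hour at 37 C, added test compounds, and recorded fluorescence intensity kinetically for three minutes.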

[4] = target: KiSS-1 receptor (Homo sapiens) (UniProt Q969F8); assay: Human kisspeptin (KISS1R) small molecule agonists, calcium flux assay in KISS1R-HEK293 cells (AID 1920064; active means well fitted curve in the direction sought with a large enough effect in the repeat runs; an effect the other way counts as inactive or inconclusive)
Sequence of KiSS-1 receptor (Homo sapiens) (Q969F8 whole entry, looked up): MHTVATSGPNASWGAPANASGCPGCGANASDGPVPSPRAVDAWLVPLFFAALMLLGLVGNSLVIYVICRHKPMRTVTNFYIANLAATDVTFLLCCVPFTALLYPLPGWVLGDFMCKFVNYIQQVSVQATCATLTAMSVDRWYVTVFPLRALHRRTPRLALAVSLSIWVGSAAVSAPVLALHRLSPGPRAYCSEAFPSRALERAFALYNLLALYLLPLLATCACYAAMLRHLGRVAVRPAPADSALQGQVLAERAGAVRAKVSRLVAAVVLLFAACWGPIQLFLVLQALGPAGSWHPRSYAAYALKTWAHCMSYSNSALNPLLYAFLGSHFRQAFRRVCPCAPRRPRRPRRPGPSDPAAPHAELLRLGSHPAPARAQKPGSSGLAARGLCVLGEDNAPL
Procedure, shortened: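 Kinetic calcium assay, 1 s sampling over 3 min at Ex/Em 480/540, in HEK293 cells engineered with human KISS1R; compounds delivered in DMSO after 1 h dye loading.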

[5] = G protein-coupled receptor (GPCR) small molecule agonists, calcium flux assay: HEK293 wild type cell line counter screen (AID 1920065)
Procedure, shortened: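 Calcium-sensitive dye, loaded 1 h at 37 C into cells cultured 18 h, reports compound-evoked calcium release as fluorescence (Ex/Em 480/540), measured over 3 min. Agonist mode; 15-point titrations, triplicate.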

[6] = p53 small molecule agonists, cell-based qHTS assay with human liver microsomes (AID 1963577);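 further: p53 response element beta-lactamase reporter cells with liver microsomes plus NADPH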
Procedure, shortened: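 In this qHTS, p53 response-element beta-lactamase cells receive test compound together with a microsome/NADPH activating system (0.5 mg/mL final each) and are incubated 16 h at 37 C before LiveBLAzer fluorescence detection.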

[7] = p53 small molecule agonists, cell-based qHTS assay with rat liver microsomes (AID 1963578)
Procedure, shortened: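 Agonist mode in p53RE-bla reporter cells, with compounds co-incubated 16 h at 37 C alongside 0.5 mg/mL rat liver microsomes and 0.5 mg/mL NADPH (final), followed by a 2 h LiveBLAzer detection step.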

[8] = p53 small molecule agonists, cell-based qHTS assay with human liver microsomes: qHTS cell viability counter screen (AID 1963579); further: nearly all actives have a fitted effect of over 45% in size; further: potency means the concentration at half of the fitted maximal effect
Procedure, shortened: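 Metabolically activated exposure: compounds, human liver microsomes and NADPH (0.5 mg/mL final apiece) were added to p53RE-bla cells seeded 5 h earlier, left 16 h at 37 C, and then assessed for viability by CellTiter-Glo luminescence.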

[9] = p53 small molecule agonists, cell-based qHTS assay with rat liver microsomes: qHTS cell viability counter screen (AID 1963580); further: nearly all actives have a fitted effect of over 45% in size; further: potency means the concentration at half of the fitted maximal effect
Procedure, shortened: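 p53RE-bla HCT-116 cells were exposed 16 h at 37 C to compounds with rat liver microsomes (0.5 mg/mL) and NADPH (0.5 mg/mL). Viability was measured in the same wells as ATP content by CellTiter-Glo luminescence.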

[10] = p53 small molecule agonists, cell-based qHTS assay: qHTS cell viability counter screen (AID 1963581); further: nearly all actives have a fitted effect of over 45% in size; further: potency means the concentration at half of the fitted maximal effect
Procedure, shortened: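 Following 5 h attachment, HCT-116 p53RE-bla cells took up compound for 16 h at 37 C; the reporter was read with B/G FRET substrate (2 h RT), and viability then via CellTiter-Glo ATP luminescence.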

[11] = p53 small molecule agonists, cell-based qHTS assay (AID 1963582; active means well fitted activation curve with a large enough effect in the signal ratio in the repeat runs, not every such curve was filed as active; the % refers to the signal ratio)
Procedure, shortened: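 In this cell-based concentration-response screen, a p53 response element drives beta-lactamase; cells received DMSO-borne compounds after 5 h culture and were incubated a further 16 h before FRET substrate development.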

[12] = target: 5-hydroxytryptamine receptor 2A (Homo sapiens) (UniProt P28223); assay: 5-hydroxytryptamine receptor 2A (HTR2A) small molecule agonists, cell-based qHTS assay (AID 1963587); further: nearly all actives have a fitted effect of over 30% in size
Sequence of 5-hydroxytryptamine receptor 2A (Homo sapiens) (P28223 whole entry, looked up): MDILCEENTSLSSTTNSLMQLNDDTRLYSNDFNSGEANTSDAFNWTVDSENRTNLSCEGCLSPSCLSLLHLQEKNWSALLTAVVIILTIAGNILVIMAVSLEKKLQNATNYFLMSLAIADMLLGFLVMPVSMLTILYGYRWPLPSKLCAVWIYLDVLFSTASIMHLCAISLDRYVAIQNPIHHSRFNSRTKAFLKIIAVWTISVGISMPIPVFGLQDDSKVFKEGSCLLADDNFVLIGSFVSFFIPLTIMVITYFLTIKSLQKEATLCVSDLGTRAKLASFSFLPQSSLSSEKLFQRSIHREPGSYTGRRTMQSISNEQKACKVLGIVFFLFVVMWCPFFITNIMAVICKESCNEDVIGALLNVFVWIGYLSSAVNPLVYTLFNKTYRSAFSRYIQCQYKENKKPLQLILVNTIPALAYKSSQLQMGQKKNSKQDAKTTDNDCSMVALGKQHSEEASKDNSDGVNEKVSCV
Procedure, shortened: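 CHO cells stably expressing human HTR2A, plated 18 h, loaded with calcium dye 1 h at 37 C. Agonist mode: compounds added and intracellular calcium fluorescence recorded kinetically for 2 min at 1 sec intervals.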

[13] = target: Muscarinic acetylcholine receptor M1 (Homo sapiens) (UniProt P11229); assay: Cholinergic receptor muscarinic 1 (CHRM1) small molecule antagonists, cell-based qHTS assay (AID 1963588); further: nearly all actives have a fitted effect of over 40% in size
Sequence of Muscarinic acetylcholine receptor M1 (Homo sapiens) (P11229 whole entry, looked up): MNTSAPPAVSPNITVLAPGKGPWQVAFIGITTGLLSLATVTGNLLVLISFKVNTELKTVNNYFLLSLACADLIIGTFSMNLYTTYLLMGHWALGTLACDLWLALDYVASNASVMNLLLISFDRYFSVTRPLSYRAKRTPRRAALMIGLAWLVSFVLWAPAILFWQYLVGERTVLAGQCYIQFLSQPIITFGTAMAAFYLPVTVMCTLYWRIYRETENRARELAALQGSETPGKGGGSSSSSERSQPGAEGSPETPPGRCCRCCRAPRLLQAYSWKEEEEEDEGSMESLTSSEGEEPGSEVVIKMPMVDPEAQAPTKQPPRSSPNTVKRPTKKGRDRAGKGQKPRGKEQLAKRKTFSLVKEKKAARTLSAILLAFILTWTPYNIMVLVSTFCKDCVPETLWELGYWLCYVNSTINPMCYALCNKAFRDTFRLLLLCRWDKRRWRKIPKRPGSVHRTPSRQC
Procedure, shortened: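 CHRM1-CHO calcium-flux assay, antagonist mode. Cells were seeded 18 h, dye-loaded 1 h at 37 C and given compound for 5 min at RT, then acetylcholine was added at 50nM. FDSS fluorescence was read 3 min; 15 concentrations, three runs.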

[14] = target: Muscarinic acetylcholine receptor M1 (Homo sapiens) (UniProt P11229); assay: Cholinergic receptor muscarinic 1 (CHRM1) small molecule agonists, cell-based qHTS assay (AID 1963589); further: nearly all actives have a fitted effect of over 35% in size
Procedure, shortened: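 Measures agonist-induced intracellular calcium rise. Stable human CHRM1 CHO line, 1 h dye load at 37 C, compounds from DMSO, kinetic fluorescence read.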

[15] = cAMP Responsive Elements (CRE) small molecule agonists, cell-based qHTS assay (AID 1963590)
Procedure, shortened: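 A CRE-responsive beta-lactamase reporter in HEK 293T cells was used. Treatment ran 3 h at 37 C; detection used LiveBLAzer B/G FRET substrate for 2 h at room temperature.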

[16] = cAMP Responsive Elements (CRE) small molecule antagonists, cell-based qHTS assay (AID 1963591; active means well fitted inhibition curve with a large enough effect in the signal ratio in the repeat runs, not every such curve was filed as active; the % refers to the signal ratio)
Procedure, shortened: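 HEK293T cells carrying a CRE-driven beta-lactamase reporter receive compound and NKH477 (0.25 uM final) for 3 h. Fluorescence from LiveBLAzer B/G FRET substrate is read after 2 h at room temperature.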

[17] = target: Beta-2 adrenergic receptor (Homo sapiens) (UniProt P07550); assay: Adrenergic beta2 receptor (ADRB2) small molecule antagonists, cell-based qHTS assay (AID 1963592); further: nearly all actives have a fitted effect of over 50% in size; further: potency means the concentration at half of the fitted maximal effect
Sequence of Beta-2 adrenergic receptor (Homo sapiens) (P07550 whole entry, looked up): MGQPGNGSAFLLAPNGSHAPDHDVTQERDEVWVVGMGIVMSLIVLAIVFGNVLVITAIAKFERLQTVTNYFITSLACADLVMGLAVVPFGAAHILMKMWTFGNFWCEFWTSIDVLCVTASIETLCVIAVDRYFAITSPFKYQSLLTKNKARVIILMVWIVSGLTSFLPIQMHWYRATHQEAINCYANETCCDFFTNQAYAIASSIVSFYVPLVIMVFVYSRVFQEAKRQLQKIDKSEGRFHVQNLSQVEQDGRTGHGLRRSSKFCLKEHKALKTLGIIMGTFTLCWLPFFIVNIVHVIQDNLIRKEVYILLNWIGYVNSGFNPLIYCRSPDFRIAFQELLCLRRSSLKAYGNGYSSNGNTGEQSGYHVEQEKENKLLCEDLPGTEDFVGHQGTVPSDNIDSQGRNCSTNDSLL
Procedure, shortened: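 Cells (CHO, stable ADRB2 overexpression) incubated 18-20hr at 37C; compounds added from DMSO; agonist mix (1nM isoproterenol, 100uM IBMX, 25uM Ro-20-1724) added; 0.5hr RT; d2-cAMP and anti-cAMP-cryptate added; 1hr RT; 665/615 nm read.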

[18] = target: D(2) dopamine receptor (Homo sapiens) (UniProt P14416); assay: Dopamine D2 receptor (DRD2) small molecule agonists, cell-based qHTS assay (AID 1963594); further: nearly all actives have a fitted effect of over 35% in size
Sequence of D(2) dopamine receptor (Homo sapiens) (P14416 whole entry, looked up): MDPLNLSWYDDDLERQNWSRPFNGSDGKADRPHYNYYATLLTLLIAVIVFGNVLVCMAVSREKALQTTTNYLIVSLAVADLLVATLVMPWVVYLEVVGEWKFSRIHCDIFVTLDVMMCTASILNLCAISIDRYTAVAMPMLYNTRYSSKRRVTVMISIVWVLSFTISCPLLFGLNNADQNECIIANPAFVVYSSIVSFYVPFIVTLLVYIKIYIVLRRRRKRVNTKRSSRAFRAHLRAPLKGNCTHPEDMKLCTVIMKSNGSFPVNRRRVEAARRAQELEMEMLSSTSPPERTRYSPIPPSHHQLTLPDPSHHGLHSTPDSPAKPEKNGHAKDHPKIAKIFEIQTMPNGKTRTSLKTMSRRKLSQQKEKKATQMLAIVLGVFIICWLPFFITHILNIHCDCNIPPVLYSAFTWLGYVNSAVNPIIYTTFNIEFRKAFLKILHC
Procedure, shortened: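 HEK293 cells stably expressing human DRD2, pre-treated with PDE inhibitor Ro20-1724 (0.1 mM final) and compound 10 min at room temperature, then stimulated with NKH477 (200nM […]) for 30 min. cAMP read by HTRF (665/620 nm).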

[19] = target: D(2) dopamine receptor (Homo sapiens) (UniProt P14416); assay: Dopamine D2 receptor (DRD2) small molecule antagonists, cell-based qHTS assay (AID 1963595; active means well fitted inhibition curve with a large enough effect in the signal ratio in the repeat runs, with a control signal flat; the % refers to the signal ratio)
Procedure, shortened: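 Antagonism was scored as restored cAMP in HEK293-DRD2 cells. These cells were stimulated with 200 nM NKH477 and 12 nM quinpirole for 30 min at room temperature, in the presence of 0.1 mM Ro20-1724.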

[20] = target: 5-hydroxytryptamine receptor 2A (Homo sapiens) (UniProt P28223); assay: 5-hydroxytryptamine receptor 2A (HTR2A) small molecule antagonists, cell-based qHTS assay (AID 1963586); further: nearly all actives have a fitted effect of over 45% in size; further: potency means the concentration at half of the fitted maximal effect
Procedure, shortened: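 Antagonist-mode intracellular calcium assay: DOI (4 nM) added after 5 min compound pre-incubation at room temperature to dye-loaded HTR2A-CHO cells. Fluorescence followed for 3 min, sampled every second.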

Measured: Potency

CCCCC(C)C(=O)O (stereo not drawn)
not listed: [20]
inactive: all other assays above

CC(C)(C)c1ccc(C=O)cc1
not listed: [20]
inactive: all other assays above

C[N+](C)(CCOc1ccccc1)Cc1cccs1
not listed: [12] | [15] | [16]
inactive: all other assays above

CCCN1CCCC[C@H]1C(=O)Nc1c(C)cccc1C
not listed: [12] | [17]
inactive: all other assays above

CCCCSCCCC
not listed: [12]
inactive: all other assays above

CC(C)C(=O)OC(=O)C(C)C
not listed: [20]
inactive: all other assays above

Cc1ccc(C(C)NC(=O)[C@@H](NC(=O)OC(C)C)C(C)C)cc1 (stereo partly drawn)
not listed: [12] | [19]
inactive: all other assays above

COc1ccccc1/C=C/C=O
active: [2] 54.5 µM
not listed: [12]
inactive: all other assays above

CCCCCC(CC)OC(=O)CCCOc1ccc(Cl)cc1Cl (stereo not drawn)
not listed: [20]
inactive: all other assays above

CC(CO)Oc1ccccc1 (stereo not drawn)
not listed: [20]
inactive: all other assays above

CC(C)=O
not listed: [12] | [17]
inactive: all other assays above

O=C(O)c1cc(C(=O)O)cc([N+](=O)[O-])c1
not listed: [20]
inactive: all other assays above

CCc1cccc(CC)c1NC(=O)C(=O)O
not listed: [20]
inactive: all other assays above

CC(=O)OCCCc1ccccc1
not listed: [12] | [14] | [18]
inactive: all other assays above

C[Si](C)O[Si](C)(C)O[Si](C)(C)O[Si](C)C
not listed: [12]
inactive: all other assays above

Cn1ccnc1
not listed: [12]
inactive: all other assays above

C[C@@H]1O[C@@H](OC[C@H]2O[C@@H](Oc3c(-c4ccc(O)c(O)c4)oc4cc(O)cc(O)c4c3=O)[C@H](O)[C@@H](O)[C@@H]2O)[C@H](O)[C@H](O)[C@H]1O
not listed: [20]
inactive: all other assays above

C1CCC2OC2C1 (stereo not drawn)
not listed: [12]
inactive: all other assays above

O=S(=O)(O)CC(O)CCl (stereo not drawn)
not listed: [18] | [19] | [20]
inactive: all other assays above

CN(C)Cc1ccccc1O
not listed: [20]
inactive: all other assays above

Cc1ccccc1OCC(O)CO (stereo not drawn)
not listed: [12] | [13]
inactive: all other assays above

C=CC(=O)CCCCC
not listed: [12] | [13]
inactive: all other assays above

OCC(O)CN1CCN(c2ccccc2)CC1 (stereo not drawn)
not listed: [18] | [20]
inactive: all other assays above

NC(=O)Cc1cccc2ccccc12
not listed: [12]
inactive: all other assays above

Nc1nc(=O)n([C@@H]2O[C@H](CO)[C@@H](O)[C@@H]2F)cc1I
not listed: [20]
inactive: all other assays above

ON=C1CCCCC1
inactive and 68.6 µM (active): [2]
not listed: [12] | [14] | [15] | [16]
inactive: all other assays above

CC(=O)NCc1c(I)c(NC(C)=O)c(I)c(C(=O)O)c1I
not listed: [16] | [18] | [20]
inactive: all other assays above

Oc1ccc(Cl)cc1Sc1cc(Cl)ccc1O
45.7 µM (active) and inactive: [9]
32.3 µM (active) and inactive: [8]
29.7 µM (active) and inactive: [20]
68.5 µM (active) and inactive: [17]
active: [1] 38.5 µM | [10] 18.2 µM and 17.8 µM
15.3 µM (active) and inactive: [2]
not listed: [11] | [15] | [16]
inactive: all other assays above

Oc1ccc(/C=C/c2cc(O)cc(O)c2)cc1
active: [2] 4.9 µM and 7.7 µM and 11.9 µM
not listed: [12] | [13] | [14] | [15] | [20]
inactive: all other assays above

COc1ccc(C(=O)c2cccc(O)c2)c(OC)c1
not listed: [11]
inactive: all other assays above

CCC(C)(C)C1CCC(=O)CC1
not listed: [11]
inactive: all other assays above

O=C(c1ccc(O)cc1O)c1ccc(O)cc1O
not listed: [11] | [15] | [17]
inactive: all other assays above

C[C@@H](O)[C@H]1C(=O)N2C(C(=O)O)=C(SCCN=CN)C[C@H]12
not listed: [11]
inactive: all other assays above

CCCCCCCCC(=O)OCC
not listed: [13] | [19] | [20]
inactive: all other assays above

CC(C)c1cc2c(cc1S(=O)(=O)O)[C@@]1(C)CCC[C@@](C)(C(=O)O)[C@@H]1CC2
not listed: [11]
inactive: all other assays above
